Reference: publication PMC5540273 (PLoS ONE, 2017)
Several values for one entry are separate records, joined by “and”; a condition that tells them apart may be missing. Equal values may be shown once. Read-outs that look alike come from different tables or passages of the source.

Experiments:
MST1 = system: T1, MST1; conditions: concentration: 1 μM, replicates: in singlicate, n = 1
T1 construct: gene STK4

MST2 = system: T2, MST2; conditions: concentration: 1 μM, replicates: in singlicate; n = 1
T2 construct: gene STK3

MST3 = system: T3, MST3; conditions: concentration: 1 μM, replicates: in singlicate, n = 1
T3 construct: gene STK24

MST4 = conditions: concentration: 1 μM, replicates: in singlicate, n = 1
MTOR = conditions: concentration: 1 μM, replicates: in singlicate, n = 1
MUSK = conditions: concentration: 1 μM, replicates: in singlicate; n = 1
MYLK2 = conditions: concentration: 1 μM, replicates: in singlicate, n = 1
MYLK4 = conditions: concentration: 1 μM, replicates: in singlicate, n = 1
MYLK = conditions: concentration: 1 μM, replicates: in singlicate, n = 1
MYO3A = conditions: concentration: 1 μM, replicates: in singlicate, n = 1
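Further: KINOMEscan kinase panel screen.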

SMILES	%Inh (MST1) [%]	%Inh (MST2) [%]	%Inh (MST3) [%]	%Inh (MST4) [%]	%Inh (MTOR) [%]	%Inh (MUSK) [%]	%Inh (MYLK2) [%]	%Inh (MYLK4) [%]	%Inh (MYLK) [%]	%Inh (MYO3A) [%]	%Inh (MST1; 1 µM)	%Inh (MST3; 1 µM)	%Inh (MST4; 1 µM)	%Inh (MTOR; 1 µM)	%Inh (MYLK2; 1 µM)	%Inh (MYLK4; 1 µM)	%Inh (MYLK; 1 µM)	%Inh (MYO3A; 1 µM)
CC(=O)Nc1ccc(COc2ccc(Nc3ccnc4cc(-c5ccccn5)ccc34)cc2)cc1.Cl [GW440148]	0	30	22	0	13	8	3	16	13	27								
COC(=O)Nc1nc2cc(Oc3ccc(NC(=O)Nc4cc(F)ccc4F)cc3)ccc2[nH]1.Cl [GW701424]	0	0	6	0	15	99.1	0	0	0	33								
Cc1cccc(-c2nc(Nc3ccc4ncsc4c3)c3ccccc3n2)n1 [GW867588]	18	0	0	16	0	0	0	0	0	0								
Cc1nnc(-c2ccc(C)c(-c3ccc(C(=O)Nc4ccc(NS(C)(=O)=O)cc4)cc3)c2)o1 [GW702865]	6	0	0	0	28	0	0	8	3	23								
N#Cc1c(N2CCOCC2)sc(-c2ccn[nH]2)c1-c1ccc(Cl)cc1	21	0	19	0	0	0	8	5	23	3								
COc1cc2ncn(-c3cc(OCc4sccc4Cl)c(C(N)=O)s3)c2cc1OC [GSK448459]	21	68	0	0	11	7	31	72	37	12								
COc1ccc(COc2cc(-n3cnc4ccccc43)sc2C(N)=O)cc1 [GSK1024304]	0	0	0	0	0	14	0	0	0	0								
Cn1ccc2ncnc(Oc3ccc(NC(=O)Nc4ccncc4)c(Cl)c3)c21	0	0	0	0	11	0	11	0	0	14								
COc1ccc(Nc2ncc(C#N)c(Nc3ccccc3C(N)=O)n2)cc1N1CCN(C)CC1.Cl [GSK1558669]	98.3	51	95.5	99.4	0	80	98.2	98.2	99.4	76								
O=C(NCCCN1CCOCC1)c1cccc(Nc2nccc(Nc3ccc(Oc4ccccc4)cc3)n2)c1 [GW663929]	0	34	14	0	12	2	0	25	0	35								
COc1cc2c(cc1OCCN1CCN(C)CC1)ncc1c3ccc(C#N)cc3[nH]c21	0	30	36	0	38	0	72	75	26	0								
COc1ccc(Nc2nccc(N3CCC(NC(=O)Nc4cccc(C(C)=O)c4)C3)n2)cc1 (stereo not drawn) [GSK1379731]	4	0	0	0	16	3	0	0	0	0								
CCn1cnc2c(N)ncnc21 [GW345098]	8	7	20	0	0	2	2	7	29	12								
CSc1ccc(-c2cc3ncnc(SCC(=O)O)c3s2)cc1	13	20	22	7	36	0	0	9	0	0								
NS(=O)(=O)CCc1cccc(Nc2nccc(-c3c(-c4cccc(NC(=O)c5c(F)cccc5F)c4)nn4ccccc34)n2)c1 [GSK336735]	94.9	74	13	0	8	40	0	0	14	26								
CN(C(=O)c1ccc(-c2cc(-c3c[nH]nc3-c3ccccn3)ccn2)cc1)C1CCOCC1 [GW810083]	8	13	34	0	10	0	0	0	0	0								
N#Cc1ccc(-c2cc(-c3c[nH]nc3-c3ccccn3)ccn2)cc1 [GW693028]	4	0	0	0	14	0	0	0	8	15								

SMILES	%Inh (MST1) [%]	%Inh (MST2) [%]	%Inh (MST3) [%]	%Inh (MST4) [%]	%Inh (MTOR) [%]	%Inh (MUSK) [%]	%Inh (MYLK2) [%]	%Inh (MYLK4) [%]	%Inh (MYLK) [%]	%Inh (MYO3A) [%]	%Inh (MST1; 1 µM)	%Inh (MST3; 1 µM)	%Inh (MST4; 1 µM)	%Inh (MTOR; 1 µM)	%Inh (MYLK2; 1 µM)	%Inh (MYLK4; 1 µM)	%Inh (MYLK; 1 µM)	%Inh (MYO3A; 1 µM)
Cc1nnc(-c2ccc3ncc(-c4ccc(S(C)=O)cc4)n3c2)o1 (stereo not drawn)	0	0	14	0	29	0	8	5	18	0								
O=C(NOCC1CC1)c1ccc(F)c(F)c1Nc1ccc(I)cc1Cl	0	0	4	0	28	0	0	0	0	0								
CCCCCc1nc2c(N)ncnc2n1CCCCC [SKF-97255]	0	0	0	0	0	0	6	12	17	1								
Cc1ccc(NC(=O)c2ccnc(N3CCN(C)CC3)c2)cc1-c1ccc(C(=O)NCC2CC2)cc1 [GW775604]	27	11	0	0	0	4	0	0	0	0								
Cl.Nc1ncnc2occ(-c3ccc(NC(=O)Nc4cc(C(F)(F)F)ccc4F)cc3)c12 [SB-707548]	50	26	52	8	16	100	37	26	21	96.6								
COc1cc2c(cc1OC[C@@H](O)CO)ncc1c3ccc(C#N)cc3[nH]c21	0	67	11	12	52	0	44	99	3	0								
Cn1cc(-c2ccc3c(c2)CCN3C(=O)Cc2ccccc2Cl)c2c(N)ncnc21 [GSK2608885]	95.3	64	30	13	8	29	8	2	12	34								
Cl.Oc1cccc(Nc2ccnc3cc(-c4ccncc4)ccc23)c1 [GW494601]	0	0	13	0	4	0	24	0	95.9	40								
CC(C)(CN)c1nc(-c2ccc(Cl)c(O)c2)c(-c2ccncc2)[nH]1.O=C(O)C(F)(F)F [SB-477794]		0				0					0% and 11%	0% and 1%	11% and 1%	35% and 17%	0% and 5%	0% and 6%	1% and 21%	25% and 59%
CCc1ccnc(/C=C/c2n[nH]c3cc(Sc4ccccc4C(=O)NC)ccc23)c1	6	36	19	4	12	0	0	0	0	0								
COCCNC(=O)c1ccc(-c2cc(C(=O)NC3CC3)cc(F)c2C)cc1 [GW868318]	17	24	3	38	0	28	1	5	29	5								
O=c1cc(N2CCOCC2)nc2n(Cc3cccc(Cl)c3Cl)c(C3CC3)nn12 [GSK2358994]	0	41	4	0	0	0	0	0	14	0								
CN1c2ccc(NCc3ccc(F)cc3)cc2-c2c(cnn2C)S1(=O)=O	0	28	0	0	20	3	0	0	12	0								
Cl.Cl.Cl.Fc1ccc(-c2ncn(C3CCNCC3)c2-c2ccnc(Nc3ccccc3)n2)cc1 [SB-238039]		0				0					82% and 69%	12% and 46%	44% and 0%	22% and 0%	43% and 30%	6% and 0%	0% and 22%	4% and 10%
CN(C1=C(c2ccccc2)C(=O)NC1=O)c1ccccc1 [SB-334860]	0	6	7	0	28	0	11	19	11	33								
O=C1Cc2cc(Nc3nc(NCc4cccc(S(=O)(=O)C(F)(F)F)c4)ncc3C(F)(F)F)ccc2N1	14	27	0	1	29	0	0	8	2	0								
